This passage reports AC50 and outcome results from PubChem BioAssay (EPA / NIEHS).

What all share (settings): mRNA level, 48 h; actives raise or lower the signal
Read-out in assay [1]: Lipase C (LIPC), LIPC (gene 3990)
The experiment in a line: LTEA_HepaRG_LIPC: Life Technologies and Expression Analysis (LTEA) Assay for Lipase C (LIPC) using HepaRG (AID 2283514). A digest of the protocol:
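Read-out is LIPC transcript level by TaqMan qRT-PCR, normalized to three housekeeping genes, after 48 h chemical treatment of human HepaRG liver cells. Curves span eight concentrations topping at 100 uM; activity in either direction scored relative to 0.5% DMSO.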

Read-out in assay [2]: Lipoprotein lipase (LPL), LPL (gene 4023)
The experiment in a line: LTEA_HepaRG_LPL: Life Technologies and Expression Analysis (LTEA) Assay for Lipoprotein lipase (LPL) using HepaRG (AID 2283515). A digest of the protocol: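 Read-out is LPL transcript level by qRT-PCR, normalized to three housekeeping genes and fitted bidirectionally against the DMSO control. Human HepaRG cells received chemicals for 48 h at up to 100 uM.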

Read-out in assay [3]: MicroRNA 122 (MIR122), gene 406906
Briefly: LTEA_HepaRG_MIR122: Life Technologies and Expression Analysis (LTEA) Assay for MicroRNA 122 (MIR122) using HepaRG (AID 2283516). Also: the transcript read is the microRNA miR-122. A digest of the protocol:
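HepaRG plated 48 h, switched to serum-free induction medium, then treated in duplicate for 48 h (100 uM top, half-log steps, 0.5% DMSO vehicle). RNA isolated, qRT-PCR performed, concentration-response fitted both directions relative to DMSO.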

Read-out in assay [4]: matrix metalloproteinase-10 (MMP10), MMP10 (gene 4319)
The experiment in a line: LTEA_HepaRG_MMP10: Life Technologies and Expression Analysis (LTEA) Assay for matrix metalloproteinase-10 (MMP10) using HepaRG (AID 2283517). A digest of the protocol:
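Gain or loss of MMP10 mRNA is fitted relative to the 0.5% DMSO vehicle. The human hepatic line HepaRG receives a 48-hour serum-free exposure, in duplicate, with a maximum concentration of 100 uM.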

Read-out in the next assay: MYC, MYC (gene 4609)
The experiment in a line: LTEA_HepaRG_MYC: Life Technologies and Expression Analysis (LTEA) Assay for MYC using HepaRG (AID 2283518). Put shortly:
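Cells are thawed, plated and cultured 48 h, then treated for 48 h with test chemicals (eight half-log concentrations from 100 uM, 0.5% DMSO vehicle). RNA is isolated and MYC expression quantified by qRT-PCR against three housekeeping genes.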

Read-out in assay [5]: matrix metalloproteinase-3 (MMP3), MMP3 (gene 4314)
The experiment in a line: LTEA_HepaRG_MMP3: Life Technologies and Expression Analysis (LTEA) Assay for matrix metalloproteinase-3 (MMP3) using HepaRG (AID 2283519). A digest of the protocol: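 HepaRG, human; 48 h dosing, 8 conc. (max 100 uM, half-log), duplicate, 0.5% DMSO. Readout: MMP3 transcript by Fluidigm TaqMan qRT-PCR, ACTB/GAPDH/POLR2A-normalised. Gain or loss fitted vs DMSO.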

Read-out in assay [6]: Paternally Expressed 10 (PEG10), PEG10 (gene 23089)
Briefly: LTEA_HepaRG_PEG10: Life Technologies and Expression Analysis (LTEA) Assay for Paternally Expressed 10 (PEG10) using HepaRG (AID 2283520). Put shortly:
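HepaRG, 48 h post-plating → serum-free induction medium → 48 h chemical exposure (duplicate, 8-pt, max 100 uM, half-log, 0.5% DMSO) → lysis in RLT → TaqMan qRT-PCR for PEG10, ACTB/GAPDH/POLR2A normalisation.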

Read-out in assay [7]: Nuclear factor NF-kappa-B p105 subunit (Homo sapiens) (UniProt P19838)
Briefly: LTEA_HepaRG_NFKB1: Life Technologies and Expression Analysis (LTEA) Assay for Nuclear Factor Kappa B Subunit 1 (NFKB1) using HepaRG (AID 2283521). Put shortly:
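Differentiated human HepaRG cells in serum-free induction medium with 0.5% DMSO were exposed for 48 h to eight half-log concentrations, top 100 uM, in duplicate. NFKB1 mRNA measured by Fluidigm TaqMan qRT-PCR, normalised to ACTB, GAPDH and POLR2A; bidirectional fit versus DMSO.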

Read-out in assay [8]: Protein phosphatase 2A (PPP2R4), PTPA (gene 5524)
Briefly: LTEA_HepaRG_PPP2R4: Life Technologies and Expression Analysis (LTEA) Assay for Protein phosphatase 2A (PPP2R4) using HepaRG (AID 2283522). Put shortly: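 Readout is PPP2R4 transcript level by microfluidic qRT-PCR after 48 h chemical treatment of human HepaRG liver cells. Concentrations spanned 100 uM downward in half-log steps; gain or loss of signal was fitted relative to DMSO.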

Read-out in assay [9]: Phosphatase and tensin (PTEN), PTEN (gene 5728)
The experiment in a line: LTEA_HepaRG_PTEN: Life Technologies and Expression Analysis (LTEA) Assay for Phosphatase and tensin (PTEN) using HepaRG (AID 2283523). A digest of the protocol:
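Read-out is PTEN transcript level by multiplexed TaqMan qRT-PCR after 48 h chemical treatment of human HepaRG cultures in serum-free induction medium. Concentrations spanned 100 uM downward in half-log steps, 0.5% DMSO throughout; activity fitted in both directions against vehicle.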

The AC50 is the midpoint of the concentration-response curve, whichever way the signal moves.

The source made the active and inactive calls. The calls were made as follows: active = hit-call score of the fitted dose curve at least 0.9, where 1 is the maximum; inactive = score below 0.9.

Chain of Nuclear factor NF-kappa-B p105 subunit (Homo sapiens) (P19838 whole entry, looked up): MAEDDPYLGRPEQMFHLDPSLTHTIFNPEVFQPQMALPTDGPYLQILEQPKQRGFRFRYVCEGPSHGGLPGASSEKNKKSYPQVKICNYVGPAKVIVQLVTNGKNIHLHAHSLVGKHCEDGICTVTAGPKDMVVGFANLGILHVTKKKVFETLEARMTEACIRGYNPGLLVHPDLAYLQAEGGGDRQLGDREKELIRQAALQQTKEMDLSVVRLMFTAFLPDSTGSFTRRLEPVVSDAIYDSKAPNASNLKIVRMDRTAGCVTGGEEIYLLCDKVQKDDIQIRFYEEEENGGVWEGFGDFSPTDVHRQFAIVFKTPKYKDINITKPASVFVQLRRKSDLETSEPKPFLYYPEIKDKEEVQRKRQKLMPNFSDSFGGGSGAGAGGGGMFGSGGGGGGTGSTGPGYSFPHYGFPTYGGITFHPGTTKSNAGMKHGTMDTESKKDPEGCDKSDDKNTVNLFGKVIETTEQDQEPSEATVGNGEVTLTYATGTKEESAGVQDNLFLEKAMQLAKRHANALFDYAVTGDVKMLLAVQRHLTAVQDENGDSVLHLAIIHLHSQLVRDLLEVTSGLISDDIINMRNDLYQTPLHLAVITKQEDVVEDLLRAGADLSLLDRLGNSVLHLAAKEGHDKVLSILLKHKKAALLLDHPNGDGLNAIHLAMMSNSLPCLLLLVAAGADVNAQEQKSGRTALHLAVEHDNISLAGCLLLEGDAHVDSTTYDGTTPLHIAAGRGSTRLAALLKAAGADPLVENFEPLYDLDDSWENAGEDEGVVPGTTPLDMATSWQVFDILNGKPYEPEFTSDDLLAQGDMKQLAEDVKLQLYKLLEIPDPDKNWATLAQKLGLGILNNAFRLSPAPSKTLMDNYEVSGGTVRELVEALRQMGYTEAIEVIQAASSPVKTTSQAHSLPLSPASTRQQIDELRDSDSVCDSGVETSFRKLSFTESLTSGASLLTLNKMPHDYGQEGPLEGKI

Turning to `Cc1ccc(N=C=O)cc1N=C=O`, the AC50 is 50 µM (active) in assay [1]; 3.41 µM (active) in [2]; 50 µM (active) in assay [3]; 27 µM (active) in assay [4]; 19.3 µM (active) in the assay with MYC, MYC (gene 4609); 12.4 µM (active) in [6]. The outcome in assay [5], in [7], in assay [8] and in [9] was inactive.
Turning to `C[C@]12C=CC3=C4CCC(=O)C=C4CC[C@H]3[C@@H]1CC[C@@H]2O`, the outcome in assay [2] was “inactive”; in assay [4] it was “inactive”; with MYC, MYC (gene 4609), “inactive”; in [5] it was “inactive”; in assay [7] it was “inactive”; in assay [8], “inactive”. In assay [9], the result was inactive. Besides, the figures for the concentration at half-maximal activity (AC50) in [3] and in assay [6] were 69.6 µM (active) and 0.805 µM (active), respectively.
Take `O=C(O)C1C2CCC(O2)C1C(=O)O` (stereo not drawn): the AC50 in assay [1] was 82.6 µM (active); in assay [3], 74.4 µM (active); in [5], 27.7 µM (active); in assay [6], 85.7 µM (active). The outcome in assay [2] is “inactive”; in the assay with MYC, MYC (gene 4609), “inactive”; in assay [8], “inactive”; in [9], “inactive”.
Turning to `OCCOCCO`, the outcome in assay [1] was “inactive”; in assay [2], “inactive”; in assay [3], “inactive”; in [4], “inactive”; in the assay with MYC, MYC (gene 4609), “inactive”; in assay [5], “inactive”. The result in assay [6] and in assay [8] was inactive.
With `CNC(=O)Oc1cccc2c1OC(C)(C)C2`, the outcome is “inactive” in [1]; “inactive” in assay [2]; “inactive” in [3]; “inactive” in assay [4]; “inactive” with MYC, MYC (gene 4609); “inactive” in [5]. The outcome in assay [6] and in assay [8] was inactive.
As for `Cc1ccc([N+](=O)[O-])cc1`, the outcome in assay [1] is “inactive”; in assay [2], “inactive”; in assay [3] it was “inactive”; in assay [4], “inactive”; with MYC, MYC (gene 4609), “inactive”; in [5] it was “inactive”. Further, the compound was called inactive in assay [8]. Further, the AC50 in assay [6] was 11.3 µM (active).
Turning to `Nc1ccc(N=Nc2ccccc2)cc1`, the AC50 in [1] is 12.8 µM (active); in assay [2], 22.3 µM (active); in assay [3], 18.1 µM (active); in assay [6], 18.4 µM (active); in assay [8], 21.1 µM (active); in [9], 25 µM (active). In addition, the outcome in assay [4] is “inactive”; with MYC, MYC (gene 4609), “inactive”; in assay [5] it was “inactive”.
As to `OCCCl`, the outcome in assay [1] was “inactive”; in [2], “inactive”; in assay [3] it was “inactive”; in assay [4], “inactive”; with MYC, MYC (gene 4609) it was “inactive”; in assay [5], “inactive”. For the same compound, the call in assay [6] and in [8] was inactive.
Consider `CCCCCCCCCCCCCN1CC(C)OC(C)C1` (stereo not drawn), for which the outcome in assay [1] is “inactive”; in assay [2], “inactive”; in [3] it was “inactive”; in assay [4], “inactive”; with MYC, MYC (gene 4609), “inactive”; in [5], “inactive”. Besides, the result in assay [6], in assay [8] and in assay [9] was inactive.
In the case of `c1ccc2c(c1)oc1ccccc12`, the outcome in [1] was “inactive”; in [2], “inactive”; in [3] it was “inactive”; in assay [4], “inactive”; in the assay with MYC, MYC (gene 4609), “inactive”; in assay [5], “inactive”. Further, the call in assay [6], in assay [7], in [8] and in assay [9] was inactive.
For `O=C1CCCO1`, the outcome in [1] was “inactive”; in assay [3], “inactive”; in assay [4], “inactive”; with MYC, MYC (gene 4609) it was “inactive”; in assay [6], “inactive”; in [8], “inactive”. Also, the AC50 in [2] was 50 µM (active); in assay [5] it was 83.1 µM (active).
Turning to `CC(C)(C)OOC(C)(C)CCC(C)(C)OOC(C)(C)C`, the outcome in assay [1] is “inactive”; in assay [2] it was “inactive”; in assay [3], “inactive”; in [4] it was “inactive”; in the assay with MYC, MYC (gene 4609), “inactive”; in assay [5], “inactive”. In addition, the outcome in assay [6] and in [8] was inactive.
As to `COC(=O)Nc1nc2ccccc2[nH]1`, the outcome is “inactive” in [1]; “inactive” in [2]; “inactive” in assay [3]; “inactive” in assay [4]; “inactive” with MYC, MYC (gene 4609); “inactive” in assay [5]. Moreover, the compound was classed as inactive in [6] and in [8].
With `Nc1cc(Cl)cc(C(=O)O)c1Cl`, the outcome in assay [1] is “inactive”; in assay [2] it was “inactive”; in assay [3] it was “inactive”; in [4], “inactive”; in the assay with MYC, MYC (gene 4609), “inactive”; in assay [5], “inactive”. For the same compound, the call in assay [6] and in assay [8] was inactive.
Take `ClC1=C(Cl)[C@]2(Cl)[C@H]3[C@H]([C@@H]4C=C[C@H]3C4)[C@@]1(Cl)C2(Cl)Cl`: the result in [1], in [2], in [3], in [4], in assay [5] and in assay [6] was inactive. Besides, the result in assay [8] was inactive. Also, in the assay with MYC, MYC (gene 4609), the AC50 is 50 µM (active).
On to `CN(C)c1ccccc1`, for which the outcome in assay [1] is “inactive”; in assay [2], “inactive”; in assay [3] it was “inactive”; in [4], “inactive”; with MYC, MYC (gene 4609), “inactive”; in assay [5] it was “inactive”. The compound was classed as inactive in assay [6], in [8] and in assay [9].
Take `CCCCCCCCOC(=O)c1ccc(C(=O)OCCCCCCCC)c(C(=O)OCCCCCCCC)c1`: the call in assay [1], in [2], in assay [3], in assay [4], in assay [5] and in assay [6] was inactive. For the same compound, the outcome in assay [7], in [8] and in [9] was inactive.
Take `CCNS(=O)(=O)C(F)(F)C(F)(F)C(F)(F)C(F)(F)C(F)(F)C(F)(F)C(F)(F)C(F)(F)F`: the outcome was “inactive” in [1]; “inactive” in assay [2]; “inactive” in assay [4]; “inactive” with MYC, MYC (gene 4609); “inactive” in [5]; “inactive” in [8]. Further, the compound was classed as inactive in assay [9]. In addition, the results for the AC50 in [3] and in assay [6] were 48.2 µM (active) and 15.5 µM (active), respectively.
For the compound `N#CC(Br)Br`, the outcome is “inactive” in assay [1]; “inactive” in assay [2]; “inactive” in [4]; “inactive” in the assay with MYC, MYC (gene 4609); “inactive” in [5]; “inactive” in assay [6]. For the same compound, the compound was classed as inactive in assay [7], in [8] and in assay [9].
`Nc1ccc(Cc2ccc(N)cc2)cc1`: the outcome in assay [1] was “inactive”; in assay [2] it was “inactive”; in [3] it was “inactive”; in assay [4], “inactive”; in the assay with MYC, MYC (gene 4609), “inactive”; in assay [6], “inactive”. For the same compound, the call in [7] and in assay [8] was inactive.
`O=P(OCCCl)(OCCCl)OCCCl`: the outcome in [1] is “inactive”; in [2] it was “inactive”; in assay [3] it was “inactive”; in assay [4] it was “inactive”; in the assay with MYC, MYC (gene 4609) it was “inactive”; in assay [6], “inactive”. Further, in assay [9], the call was inactive. Further, the AC50 is 67.3 µM (active) in [5] and 50 µM (active) in assay [8].
For `Clc1ccc(Cl)c(Cl)c1`, the outcome in assay [1] is “inactive”; in [3], “inactive”; in assay [4], “inactive”; with MYC, MYC (gene 4609) it was “inactive”; in [5], “inactive”; in assay [8] it was “inactive”. Also, the AC50 in [2] and in assay [6] was 50 µM (active) in each case.
